Assay outcomes deposited in PubChem BioAssay by several laboratories.
BaF3 tox: parental Ba/F3 viability inhibition as JAK2V617F counter-screen; CellTiter-Glo ATP luminescence; 1.1% of 220,000 active; AID 1486; inhibition, % at 5.6 µM;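 active = inhibition above a per-campaign cutoff, the mean inhibition of all tested compounds plus 3 SD, cut at about 27% in these data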;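 also: 0% = DMSO wells and 100% = JAK Inhibitor I control wells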
Ba/F3 V617F tox: loss of viability in JAK2V617F-driven Ba/F3 cells | Ba/F3 EpoR-JAK2V617F viability, ATP luminescence | inhibition, % at 5.6 µM | 1.1% of 220,000 active | AID 1446;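 active = inhibition above the campaign mean plus 3 SD over all tested compounds, cut at about 24% in these data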;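 also: cytokine-independent growth of Ba/F3 cells driven by EpoR plus mutant JAK2; 0% = DMSO-treated cells and 100% = JAK inhibitor I control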
IEC-6 cytotox: IEC-6 cytotoxicity, counter-screen for KLF5 inhibitors; luminescence viability; inhibition, % at 5 µM; 0.78% of 290,000 active; AID 1825;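 also: 0% = plate median of test compound wells and 100% = cytotoxic reference compound wells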
APP 5UTR inh: APP translation inhibition | inhibition, % at 2 µM | AID 1285 | 0.82% of 190,000 active | SH-SY5Y APP 5'UTR-luciferase reporter, luminescence;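 active = inhibition above a set limit, derived from the sample mean plus 3 SD, cut at about 45% in these data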
KLF5 inhibitor: inhibitors of KLF5 expression; AID 1700; inhibition, % at 5 µM; 0.23% of 290,000 active; DLD-1 KLF5 promoter-luciferase reporter, luminescence;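 active = inhibition above a per-plate limit of that plate's mean compound inhibition plus 3 SD, cut at about 60% in these data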;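 also: 0% = DMSO wells and 100% = LY294002 at 200 µM; higher means less KLF5 promoter-driven luciferase light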
aSyn 5UTR inh: 5' untranslated region of α-synuclein, MLPCN primary screen; alpha-synuclein 5'UTR reporter, inhibitor activity; inhibition, % (tested at 7.5 µM); 0.82% of 300,000 active; AID 1813; in the data active = inhibition above about 60%;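 also: H4 neuroglioblastoma cells stably carrying SNCA 5'UTR luciferase fusion; 0% = DMSO wells and 100% = positive control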
IEC-6 tox confirm: IEC-6 cytotoxicity, confirmation assay; shares compounds with IEC-6 cytotox; IEC-6 rat intestinal epithelial viability, luminescence; AID 1907; 63% of 1,900 active; inhibition, % at 5 µM;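 also: 0% = vehicle and 100% = reference cytotoxic drug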
The depositor's hits bear a star; . = not tested or not shown. Sampled rows, rich in hits. Any-hit rate of the full collection: about 2.2%. Rule as the data show it, unless noted: active = inhibition above about 22%; inactive = the rest.

SMILES	BaF3 tox	Ba/F3 V617F tox	IEC-6 cytotox	APP 5UTR inh	KLF5 inhibitor	aSyn 5UTR inh	IEC-6 tox confirm
Cc1cc(OCC(=O)N2CCOCC2)ccc1NC(=O)c1ccccc1C	.	.	4	.	-49	-35	.
COc1ccnc(N=CNOCc2cccc(Cl)c2Cl)c1C#N	6	-2	1	15	-16	-61	.
CCN(CC(=O)NCc1ccc(F)cc1)C(=O)/C=C/c1ccc(OC)c(S(=O)(=O)NC(C)C)c1	.	.	73*	.	48	63*	50*
Cc1ccc2nc(NNC(=O)c3ccc4c(c3)OCCO4)sc2c1	5	1	9	-20	-12	-30	.
O=C(Nc1nc2ccccc2[nH]1)C1CC1	50*	18	33*	-10	-10	-46	17
O=C(N/N=C/c1ccccn1)c1ccc(Cl)c(Cl)c1	.	.	22*	.	-4	-20	11
COc1ccc(CNC(=O)C/C(C)=N/NC(=O)c2cc(OC)cc(OC)c2)cc1	.	.	77*	.	39	-23	5
CCN1/C(=C/c2ccc3cc(C)ccc3[n+]2CC)Sc2cc(C)c(C)cc21	89*	100*	39*	46*	-1	.	29*
CCOC(=O)c1c(C)[nH]c(C(=O)OCC(=O)Nc2cc(C)ccc2OC)c1C	0	-5	1	-14	-4	8	.
Cc1cccc(CS(=O)(=O)c2ncc(Cl)c(C(=O)NCc3ccccc3)n2)c1	.	.	62*	.	7	64*	29*
CCOC(=O)Cc1csc(NC(=O)c2cc3c(s2)CCCC3)n1	6	-3	-3	-44	-22	-18	.
Cc1ccccc1NC(=O)/C=C/c1cccs1	12	5	-6	-60	-79	-119	.
COC(=O)C(C)NC(=O)c1cn(-c2ccccc2OC)c(=O)c2ccccc12 (stereo unspecified)	.	.	-5	.	-29	14	.
CCCOc1ccc(C(=O)NNC(=S)NC(=O)c2ccccc2)cc1	.	.	37*	.	19	80*	18
CN(C)c1ccc(-c2nn3c(-c4ccccc4Cl)nnc3s2)cc1	13	9	35*	90*	23	82*	57*
N#Cc1c(NC(=O)/C=C/c2ccco2)sc2c1CCCC2	90*	91*	93*	93*	49	26	78*
CCCN(CC(=O)Nc1ccc(F)c(F)c1F)CC(=O)Nc1c(Cl)cccc1Cl	5	0	59*	-3	-3	15	38*
CC1CCCN(S(=O)(=O)c2cc3c4c(c2)C(C)C(=O)N4CCC3)C1 (stereo unspecified)	.	.	1	.	-7	3	.
CCOC(=O)c1sc(Nc2ccccc2Cl)nc1C	0	0	11	.	-103	-184	.
O=C(Cn1ncc(Cl)c(Cl)c1=O)N1CCc2ccccc21	-7	6	41*	95*	4	135*	21
COc1cccc2sc(Nc3nnc(-c4cccs4)o3)nc12	10	11	69*	-71	-8	41	59*
CCOC(=O)/C(C#N)=C1\SS/C(=C(/C#N)C(=O)OCC)S1	-3	-2	5	.	-23	-9	.
COc1ccc(N2C(=O)c3ccccc3NC2c2ccccc2O)cc1 (stereo unspecified)	.	.	7	.	-102	-47	.
CCOc1ccc(C2=Nn3c(nnc3-c3ccc(OC)cc3)SC2)cc1	57*	73*	34*	95*	-5	84*	52*
CCCCCN=Cc1c(C)[nH]n(-c2nc3ccccc3s2)c1=O	46*	48*	45*	-55	-39	62*	51*
SMILES	BaF3 tox	Ba/F3 V617F tox	IEC-6 cytotox	APP 5UTR inh	KLF5 inhibitor	aSyn 5UTR inh	IEC-6 tox confirm
COC(=O)c1cc(S(=O)(=O)N2CCN(c3cccc(OC)c3)CC2)cn1C	.	.	4	.	-18	1	.
COc1ccc(C(=O)N/N=C(\c2ccccc2)c2ccccn2)cc1	68*	74*	28*	78*	25	107*	65*
C#CCOCCOCCOCCNc1nc(N2CCN(C(=O)CCCCCCCCCCNC(=O)[C@H](CCCCN)n3cc(CCCC(=O)O)nn3)CC2)nc(N2CCN(C(=O)CCCCCCCCCCNC(=O)[C@H](CCCN=C(N)N)n3cc(C[C@@H](C)CC)nn3)CC2)n1	.	.	.	.	.	-132	.
COc1c(O)c(O)c2oc(-c3ccccc3)cc(=O)c2c1OC	-2	2	-3	13	-23	-6	.
CSc1nnc(-c2sc3cc(Cl)ccc3c2Cl)n1C	0	-3	3	8	0	-23	.
Cn1c(=O)c2c(nc(NCc3cccnc3)n2Cc2cccc(C(F)(F)F)c2)n(C)c1=O	53*	53*	25*	-11	9	10	25*
COc1ccccc1NS(=O)(=O)c1ccc2ccccc2c1	.	.	-7	.	-9	-5	.
CCN(CC)c1ccc(/C=N/NC(=O)CNC(=O)C2COc3ccccc3O2)c(O)c1 (stereo unspecified)	.	.	52*	.	60	55	48*
CCOC(=O)c1[nH]c(C)c(C(=O)Nc2ccc(F)cc2)c1C	-1	-6	1	-18	-43	0	.
COc1ccc(C(C(=O)NC(C)(C)C)N(C(=O)Cn2nnc3ccccc32)c2cccc(C(C)=O)c2)cc1O (stereo unspecified)	1	-1	4	.	-10	-6	.
Cc1ccc(-n2nnnc2Sc2ccc(S(=O)(=O)NCCN(C)C)cc2[N+](=O)[O-])cc1	68*	96*	28*	36	4	-93	47*
CCC(=O)OCCNc1cc(Sc2nc3ccccc3[nH]2)c2nonc2c1[N+](=O)[O-]	1	9	54*	70*	24	.	5
C/C(=N\NC(=O)c1cc(C)nc2ccccc12)c1cccs1	2	0	29*	.	18	5	-2
C/C(=N\NC(=O)c1cc(C)nc2ccccc12)c1ccncc1	.	.	42*	.	38	-12	-4
O=C(Nc1nc2ccccc2[nH]1)c1ccccc1OC(F)F	.	.	11	.	-76	1	.
COc1ccc(-c2ccc(CCC(=O)O)n2-c2ccccc2OC)cc1	.	.	41*	.	36	-45	-3
O=C(NCc1ccccc1)C(c1ccc(F)cc1)N(C(=O)c1csnn1)C1CCCC1 (stereo unspecified)	.	.	-3	.	-4	2	.
O=C(CS(=O)(=O)c1ccc(Cl)cc1)NCCS(=O)(=O)c1ccc(Cl)cc1	1	-4	3	5	-54	6	.
COc1cccc(N2CCN(C(=O)CCNS(=O)(=O)c3ccc4c(c3)c(=O)n(C)c(=O)n4C)CC2)c1	6	-4	-2	11	6	3	.
O=C1OC(CO)CN1Cc1ccccc1 (stereo unspecified)	.	.	-7	.	-28	-4	.
COc1cccc(Nc2nc(N)nc(-c3oc4ccccc4c3C)n2)c1	14	12	25*	76*	-42	-25	35*
COC(=O)c1ccccc1NC1=C/C(=N\S(=O)(=O)c2ccc(C(=O)O)cc2)c2ccccc2C1=O	.	.	28*	.	-6	3	13
CN(CC1CCCO1)S(=O)(=O)c1ccc(C(=O)Nc2nnc(-c3ccccc3)o2)cc1 (stereo unspecified)	.	.	27*	.	51	48	6
COc1ccc(/C=N/NC(=O)c2cccc(NC(=O)c3ccccc3Cl)c2)cc1	.	.	72*	.	45	-99	50*
O=C(COc1cc2oc(=O)c3c(c2cc1Cl)CCC3)NCC(O)c1ccccc1 (stereo unspecified)	.	.	6	.	-9	-11	.
O=C(COc1ccccc1)Nc1c2c(nn1-c1ccc(F)cc1)CS(=O)(=O)C2	.	.	3	.	-31	-6	.
Cn1ncc(Br)c1C(=O)Nc1c(F)c(F)cc(F)c1F	1	-2	0	3	-27	13	.
O=C(c1ccc(Br)cc1)C(CN1CCOCC1)c1ccccc1 (stereo unspecified)	.	.	26*	.	-32	-152	8
